Most compounds without a hit are left out; they make up all but 11% or so of the library.
USP28 inh: inhibitors of human USP28 deubiquitinase | Ubiquitin carboxyl-terminal hydrolase 28 (Homo sapiens), Q96RU2 | purified USP28, Ub-rhodamine cleavage fluorescence, 30 min | inhibition, % at 25 µM | actives 3% (n = 47,000)
USP17 inh: inhibitors of human USP17 deubiquitinase; Ubiquitin carboxyl-terminal hydrolase 17-like protein 5 (Homo sapiens), A8MUK1; purified USP17, Ub-rhodamine cleavage fluorescence, 3 h; inhibition, % at 50 µM; actives 6.5% (n = 47,000); AID 1645855, 2021
USP30 block: inhibitors of human USP30 deubiquitinase; Ubiquitin carboxyl-terminal hydrolase 30 (Homo sapiens), Q70CQ3; purified USP30, Ub-rhodamine cleavage fluorescence; inhibition, % at 25 µM; actives 5.3% (n = 47,000)
The depositor's hits bear a star; i = inactive; . = not tested or not shown. No stated cut-off is given here; in the data, active means inhibition above about 30%; inactive means the rest.

SMILES	USP28 inh	USP17 inh	USP30 block
COc1ccccc1CNC(=O)CCCCn1c(=O)c2ccccc2n(CC(=O)NCCC2=CCCCC2)c1=O	-2.8	42.6*	3.7
O=C(COC(=O)c1ccc2c(c1)S(=O)(=O)N=C1CCCCCN12)Nc1cc(F)ccc1F	3.7	16.8	19.1
COC(=O)CSc1nc2ccccc2c(=O)n1Cc1ccco1	12.0	6.1	8.0
Cc1ccc(Cn2c(=O)n(CCC(=O)NCCc3ccccc3)c(=O)c3ccccc32)cc1	29.8	46.4*	63.1*
Clc1cccc(-c2cnc([C@@H]3COCCN3Cc3csnn3)[nH]2)c1	6.2	-52.8	-16.4
O=C(Nc1ccc(F)cc1F)c1cc(-c2ccccn2)n[nH]1	-7.3	9.2	16.5
CN1CCN(C(=O)[C@H]2CC[C@@H]3[C@@H](CCN3c3ncc(F)cn3)O2)CC1	-14.4	-26.9	-55.1
CCOC(=O)c1[nH]c2c(c1Cc1ccccc1OC)C(=O)CC(C)(C)C2	.	36.5*	.
CCS(=O)(=O)c1ccccc1C(=O)Nc1ccccc1-c1nc2ccccc2[nH]1	-7.4	25.3	-43.3
c1ccc2c(c1)c(NCc1ccc3c(c1)OCO3)nn1cnnc21	8.5	41.1*	-27.1
COc1ccc(C2c3[nH]c4ccccc4c3C[C@H]3C(=O)N(CCCc4ccccc4)CC(=O)N23)cc1 (stereo partly specified)	-62.6	-50.8	-200.3
COc1ccc(CNC(=O)CN(c2ccccc2)S(=O)(=O)c2ccc(F)cc2)cc1OC	-2.8	-1.0	-9.9
Cc1ccccc1NC(=O)Cc1nc(-c2cccc3ccccc23)cs1	14.1	46.8*	17.3
CC(C)NC(=O)c1ccc(-c2ccc(N3CCCCC3)nc2)cc1	-19.2	-9.4	-19.4
CCOc1ccc(-c2nnc(NC(=O)c3ccccc3Br)s2)cc1	-0.4	-17.3	-19.4
COc1cc(NC(=O)CSc2nnc(-c3cc4ccccc4n3C)o2)cc(OC)c1	15.2	19.6	48.7*
COc1ccccc1CNC(=O)CCCCn1c(=O)c2ccccc2n(Cc2cc(=O)n3c(C)cccc3n2)c1=O	-24.6	-31.6	-92.9
Cc1ccc(C2=NC3(CCN(C(=O)Cc4ccccc4)CC3)NC2=O)cc1	0.4	6.6	12.1
Cc1nc(-c2noc3ccc(C(=O)NCc4ccncc4)cc23)cs1	-8.0	-42.5	-16.9
COc1cc(CNC(=O)c2cnc3c(C)cccn3c2=O)cc(OC)c1OC	1.5	-20.9	26.0
COc1ccc(COc2ncnc3ccc(Br)cc23)cc1F	7.3	-7.7	-29.7
COc1ccc(-c2cc3nc([C@H](C)NC(=O)Cc4cc(F)ccc4F)nn3cn2)cc1	22.4	40.3*	36.6*
O=C(Nc1ccccn1)N1C[C@@H]2c3nccn3-c3ccccc3[C@@H]2C1	8.6	13.7	34.0*
O=C(Cc1ccc(-n2c(=O)c3ccccc3n(Cc3cc(=O)n4ccccc4n3)c2=O)cc1)NCCc1ccccc1	6.1	14.1	-152.2
O=C1NCCCn2cc(S(=O)(=O)NCCc3ccccc3)cc21	-14.8	-47.0	-33.8
SMILES	USP28 inh	USP17 inh	USP30 block
CCOC(=O)c1ccc(S(=O)(=O)N2CCC(C(=O)OC(C)C(=O)Nc3cccc([N+](=O)[O-])c3)CC2)cc1 (stereo unspecified)	42.4*	7.5	82.7*
NS(=O)(=O)c1cccc(NC(=O)COc2ccc(F)cc2Cl)c1	-78.3	-94.8	-265.9
O=C(Nc1ccc(OC(F)(F)F)cc1)NC1CCCc2ccccc21 (stereo unspecified)	-0.6	-2.6	-2.6
CCS(=O)(=O)N1CCOC2(CCCN(c3ncccc3F)C2)C1 (stereo unspecified)	-10.9	-22.1	-48.5
CN(Cc1c(F)cccc1Cl)C(=O)c1ccc2ccccc2n1	-66.1	-48.7	-252.5
O=C(O)C1CCN(Cc2c(-c3ccco3)nc3ccccn23)CC1	-214.0	-134.0	i
CCN1CCOCC2(CCCN(C(=O)c3ccccc3F)C2)C1 (stereo unspecified)	2.6	-3.8	28.1
O=C(c1cccnc1)N1CCCC1c1ccnc(Nc2ccccn2)n1 (stereo unspecified)	-1.8	-5.1	-1.6
COC(=O)c1ccc(CNC(=O)c2cc3ccccc3oc2=O)cc1	.	62.1*	.
CCOC(=O)c1cccc(NC(=O)c2ccc(S(=O)(=O)N3CCN(C)CC3)cc2)c1	30.7*	.	-2.2
COc1ccc(Cn2nccc2NC(=O)c2cc(=O)c3ccccc3o2)cc1	11.4	18.2	25.4
Cc1ccc(CCNc2ncnc3sc(C(=O)O)c(C)c23)cc1	.	-10.1	.
O=C(NCc1ccccc1F)c1csc(C(=O)N2CCCC2)n1	0.2	1.1	2.2
Cc1cc(C(=O)N2CCCCC2)c2c(=O)n(Cc3cccc(F)c3)c(=O)n(C)c2n1	-11.0	-9.2	-11.3

From PubChem
